In PubChem BioAssay AID1159580 (chemical genetic matrix, 2015):
Hit rate of the full screen: of about 5,500 compounds, about 2,000 (36%) were called active. About 18% were inconclusive and are not listed. No stated cut-off is given here; in the data, active means normalized growth mostly below about 0.91 (no sharp cut-off); inconclusive means no clear call, values can overlap the other calls; inactive means mostly above about 0.92. The list shows a part of the results.

Assay: chemical genetic growth profiling, strain panel (AID 1159580);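 further: tested at 20 µM; growth read once vehicle control cultures reached saturation at 30 °C; 1 = growth at the plate median or of vehicle wells; lower values mean less growth of the strain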
Settings: growth OD
[1] = S. cerevisiae deletion strains, locus YAL013W, strain DEP1, active compounds read low
[2] = S. cerevisiae deletion strains, locus YBR229C, strain ROT2, active compounds read low
[3] = S. cerevisiae deletion strains, locus YDL101C, strain DUN1, active compounds read low
[4] = S. cerevisiae deletion strains, locus YDL134C, strain PPH21, active compounds read low
[5] = S. cerevisiae deletion strains, locus YDR150W, strain NUM1, active compounds read low
[6] = S. cerevisiae deletion strains, locus YEL061C, strain CIN8, active compounds read low
[7] = S. cerevisiae deletion strains, locus YGR078C, strain PAC10, active compounds read low
[8] = S. cerevisiae deletion strains, locus YHR030C, strain SLT2, active compounds read low
[9] = S. cerevisiae deletion strains, locus YHR087W, strain rtc3, active compounds read low
[10] = S. cerevisiae deletion strains, locus YJR075W, strain HOC1, active compounds read low
[11] = S. cerevisiae deletion strains, locus YLR039C, strain RIC1, active compounds read low
[12] = S. cerevisiae deletion strains, locus YLR058C, strain SHM2 (second series), active compounds read low
[13] = S. cerevisiae deletion strains, locus YLR085C, strain ARP6, active compounds read low
[14] = S. cerevisiae deletion strains, locus YLR262C, strain YPT6, active compounds read low
[15] = S. cerevisiae deletion strains, locus YML094W, strain GIM5, active compounds read low
[16] = S. cerevisiae deletion strains, locus YMR219W, strain ESC1, active compounds read low
[17] = S. cerevisiae deletion strains, locus YMR263W, strain SAP30, active compounds read low
[18] = S. cerevisiae deletion strains, locus YMR307W, strain GAS1, active compounds read low
[19] = S. cerevisiae deletion strains, locus YNL153C, strain GIM3, active compounds read low
[20] = S. cerevisiae deletion strains, locus YNL298W, strain CLA4 (second series), active compounds read low
[21] = S. cerevisiae deletion strains, locus YNL322C, strain KRE1, active compounds read low
[22] = S. cerevisiae deletion strains, locus YNR030W, strain Alg12, active compounds read low
[23] = S. cerevisiae deletion strains, locus YOL006C, strain TOP1, active compounds read low
[24] = S. cerevisiae deletion strains, locus YPL055C, strain LGE1, active compounds read low
[25] = S. cerevisiae deletion strains, locus YPL241C, strain CIN2, active compounds read low
[26] = S. cerevisiae deletion strains, locus YPR135W, strain CTF4, active compounds read low
[27] = S. cerevisiae strains, strain wild type, active compounds read low

Measured: normalized growth

CCc1cccc(C)c1NC(=O)N1CCN(C(=O)OC(C)(C)C)CC1
inactive: [1] 0.992 | [2] 0.99 | [3] 0.987 | [4] 1.01 | [5] 1.03 | [6] 1.01 | [7] 1 | [8] 1.01 | [9] 0.995 | S. cerevisiae deletion strains, locus YJR043C, strain POL32, active compounds read low 1 | [10] 0.988 | [11] 1.04 | [12] 0.99 | [13] 1 | [14] 0.984 | [15] 0.991 | [16] 0.984 | [17] 1.01 | [18] 1.05 | [19] 0.994 | [20] 1.02 | [21] 0.999 | [22] 1.01 | [23] 1.01 | [24] 0.987 | [25] 1.03 | [26] 1.01 | [27] 1

CC(N)=NCc1cccc(CN)c1
inactive: [1] 1.02 | S. cerevisiae deletion strains, locus YAL040C, strain CLN3, active compounds read low 1.01 | S. cerevisiae deletion strains, locus YCL061C, strain MRC1 (second series), active compounds read low 1.01 | [5] 1.01 | S. cerevisiae deletion strains, locus YDR363W, strain ESC2, active compounds read low 1.02 | S. cerevisiae deletion strains, locus YER002W, strain NOP16, active compounds read low 1.03 | [18] 1.03 | S. cerevisiae deletion strains, locus YNL175C, strain NOP13, active compounds read low 1.02 | S. cerevisiae deletion strains, locus YNL197C, strain WHI3, active compounds read low 1 | S. cerevisiae deletion strains, locus YNL224C, strain SQS1, active compounds read low 1 | S. cerevisiae deletion strains, locus YOR083W, strain WHI5 (second series), active compounds read low 0.996 | [25] 1.01

CCSC(SCC)[C@H](O)[C@@H](O)[C@H](O)CO
inactive: [1] 0.976 | [2] 0.992 | [3] 0.993 | [4] 1.01 | [5] 0.995 | [6] 0.998 | [7] 0.981 | [8] 0.939 | [9] 0.98 | [10] 0.994 | [11] 0.992 | [12] 0.993 | [13] 1.05 | [14] 0.904 | [15] 1.02 | [16] 1 | [17] 0.994 | S. cerevisiae deletion strains, locus YNL128W, strain TEP1, active compounds read low 1 | [19] 0.988 | [20] 0.988 | [21] 0.985 | [22] 0.992 | [23] 1.01 | [24] 1 | [25] 1.04 | [26] 0.922 | [27] 0.992
